23 compounds from PubChem BioAssay (NCATS) can be followed below.

Results filed as inconclusive are left out. The source made the active and inactive calls. Unless noted, calls come from the whole dose curve.
Potency is the fitted concentration of half-maximal effect.

Chain of Rap guanine nucleotide exchange factor 4 (Homo sapiens) (Q8WZA2 whole entry, looked up): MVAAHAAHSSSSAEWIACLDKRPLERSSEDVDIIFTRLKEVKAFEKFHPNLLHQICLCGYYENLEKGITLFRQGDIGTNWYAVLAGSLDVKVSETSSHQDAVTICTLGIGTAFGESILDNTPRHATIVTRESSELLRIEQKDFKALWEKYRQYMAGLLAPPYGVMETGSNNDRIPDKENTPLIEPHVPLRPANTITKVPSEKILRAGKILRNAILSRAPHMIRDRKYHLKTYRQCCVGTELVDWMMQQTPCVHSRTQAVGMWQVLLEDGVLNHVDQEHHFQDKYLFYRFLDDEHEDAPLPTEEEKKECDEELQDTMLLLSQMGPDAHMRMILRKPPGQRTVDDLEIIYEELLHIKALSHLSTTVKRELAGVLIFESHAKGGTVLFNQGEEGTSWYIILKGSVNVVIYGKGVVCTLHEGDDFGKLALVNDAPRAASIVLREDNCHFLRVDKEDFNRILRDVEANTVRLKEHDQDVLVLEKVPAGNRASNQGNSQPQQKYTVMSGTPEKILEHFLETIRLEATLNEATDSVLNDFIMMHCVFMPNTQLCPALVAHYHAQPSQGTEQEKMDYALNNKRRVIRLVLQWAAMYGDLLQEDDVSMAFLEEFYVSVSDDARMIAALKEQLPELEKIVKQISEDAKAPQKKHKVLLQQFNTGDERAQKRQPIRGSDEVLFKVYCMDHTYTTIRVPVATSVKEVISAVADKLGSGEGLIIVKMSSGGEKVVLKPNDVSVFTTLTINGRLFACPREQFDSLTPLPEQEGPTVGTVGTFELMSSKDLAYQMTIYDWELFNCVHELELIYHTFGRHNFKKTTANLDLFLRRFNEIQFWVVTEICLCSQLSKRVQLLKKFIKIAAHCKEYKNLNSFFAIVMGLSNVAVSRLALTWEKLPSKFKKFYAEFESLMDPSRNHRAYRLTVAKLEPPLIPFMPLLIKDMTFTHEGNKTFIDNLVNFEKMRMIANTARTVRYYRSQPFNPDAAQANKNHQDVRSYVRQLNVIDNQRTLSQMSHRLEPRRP
Chain of Nicotinamide N-methyltransferase (Homo sapiens) (P40261 whole entry, looked up): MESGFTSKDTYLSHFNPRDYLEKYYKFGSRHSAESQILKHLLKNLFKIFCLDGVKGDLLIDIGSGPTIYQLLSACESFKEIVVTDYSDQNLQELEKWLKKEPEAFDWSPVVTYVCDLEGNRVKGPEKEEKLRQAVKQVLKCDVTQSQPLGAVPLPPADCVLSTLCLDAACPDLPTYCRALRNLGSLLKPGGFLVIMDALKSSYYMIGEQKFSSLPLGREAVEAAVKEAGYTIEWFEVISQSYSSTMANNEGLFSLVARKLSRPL

The first experiment has as its target Rap guanine nucleotide exchange factor 4 (Homo sapiens) (UniProt Q8WZA2). The experiment in a line: Confirmatory qHTS for agonist of cAMP-regulated guanine nucleotide exchange factor 4 (EPAC2) (AID 1645884; active = well fitted activation curve with a large enough effect;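 note: nucleotide exchange releases bodipy-GDP from Rap1 and this lowers its fluorescence; nearly all actives have a fitted effect of over 65% in size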; for activation: % is set by controls: 0 for no effect and ±100 for the full control effect). To be noted: EPAC2 GEF activity, Rap1B-BODIPY-GDP fluorescence; series mostly up to 154 µM.
On to `CC(C)(C)c1cc(O)ccc1O`, for which the Potency result was “inactive”.
Still for that read-out and setting: to `CCCn1c(C)c(C(=O)c2ccc3ccccc3c2)c2ccccc21` belongs “inactive”; to `O=c1[nH]cc(N(CCCl)CCCl)c(=O)[nH]1`, “inactive”; to `O=[N+]([O-])c1cc(O)c(O)c([N+](=O)[O-])c1`, “inactive”.
Still for that read-out and setting: for `O=C1OC2(c3cc(Br)c(O)cc3Oc3c2cc(Br)c(O)[c]3[Hg])c2ccccc21` (centres undefined) the value was 1.34 µM (active); for `CCCCCc1cc(O)c2c(c1)OC(C)(C)[C@@H]1CCC(C)=C[C@@H]21`, “inactive”.

For another experiment, the target named is Catechol O-methyltransferase (Homo sapiens) (UniProt P21964). The experiment in a line: Confirmatory Screen for Target Class Profiling of Small Molecule Inhibitors of Methyltransferases (AID 1745852). For activity change, negative = inhibition: % is set by controls: 0 for no effect and ±100 for the full control effect. To be noted: MTase-Glo luminescence, SAH detection, recombinant enzyme; measured here: COMT max response; stronger effect = lower value.
Chain of Catechol O-methyltransferase (Homo sapiens) (P21964 whole entry, looked up): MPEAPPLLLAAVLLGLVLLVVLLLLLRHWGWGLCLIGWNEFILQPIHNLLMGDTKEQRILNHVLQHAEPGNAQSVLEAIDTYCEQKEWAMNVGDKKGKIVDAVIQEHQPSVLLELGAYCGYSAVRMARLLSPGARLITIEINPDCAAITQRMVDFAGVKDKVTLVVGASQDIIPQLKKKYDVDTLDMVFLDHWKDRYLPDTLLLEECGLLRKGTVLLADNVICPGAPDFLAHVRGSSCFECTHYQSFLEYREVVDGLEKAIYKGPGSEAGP
Turning to `C[C@]12Cc3cn4c(nc3C=C1CCC1C2CC[C@@]2(C)[C@H]1CC[C@@]2(O)C#N)nc1ccccc14` (some centres undefined), the activity is -23.1%.
The same measure, in the same setting: to `CCCN1CCc2cccc3c2[C@H]1Cc1ccc(O)c(O)c1-3` belongs 4.79%; to `CC(C)(C)c1cc(C=C(C#N)C#N)cc(C(C)(C)C)c1O`, -14.8%.
The same measure, in the same setting: to `C[C@@H]1[C@@H]2Cc3ccc(O)cc3[C@@]1(C)CCN2CC1CC1` belongs 7.89%; to `CCCN1CC[C@@H]2c3cc(O)ccc3CC[C@@H]21`, 1.91%; to `CCCN1CCc2cc(O)cc3c2[C@H]1Cc1ccc(O)c(O)c1-3`, 2.74%.
Still for that read-out and setting: to `CN1CC[C@@]2(C)c3cc(O)ccc3N(C)C12` (some centres undefined) belongs -27.2%; to `CCn1cnc2c(Nc3cccc(Cl)c3)nc(N[C@@H]3CCCC[C@@H]3N)nc21`, 7.4%; to `NC(=O)CI`, -3.06%.
With `CN(N=O)c1cc(O)ccc1O`, the activity was -96.7%.
On the same count and under the same terms, for `CC(N)c1cccc(Cl)c1Cl` (centres undefined) the value was 3.38%.
Still for that read-out and setting: to `NCC(O)c1cc(O)c(O)cc1F` (centres undefined) belongs 129%; to `CCCN1CCC[C@@H](c2cccc(O)c2)C1`, 4.08%; to `c1ccc2cc(CC3=NCCN3)ccc2c1`, 5%.
Still for that read-out and setting: for `COc1ccc2[nH]c3c(c2c1)CCNC3` the value was -6.01%.
As to `CN(N=O)c1ccc(O)c(O)c1`, the activity is -69.3%.
Same read-out and setting: for `CN1CCc2cc(O)cc3c2[C@H]1Cc1ccc(O)c(O)c1-3` the value was -101%.

In the next experiment the target is Guanidinoacetate N-methyltransferase (Homo sapiens) (UniProt Q14353). The experiment is described as above. To be noted: MTase-Glo luminescence, SAH detection, recombinant enzyme; activity change, negative = inhibition: at 57.3 µM (top of the series) unless noted.
On to `C[C@]12Cc3cn4c(nc3C=C1CCC1C2CC[C@@]2(C)[C@H]1CC[C@@]2(O)C#N)nc1ccccc14` (some centres undefined), for which the Potency is 0.611 µM (active).
For the compound `CCCN1CCc2cccc3c2[C@H]1Cc1ccc(O)c(O)c1-3`, the activity change, negative = inhibition is 5.72%.
On the same count and under the same terms, for `CC(C)(C)c1cc(C=C(C#N)C#N)cc(C(C)(C)C)c1O` the value was -1.85%; for `C[C@@H]1[C@@H]2Cc3ccc(O)cc3[C@@]1(C)CCN2CC1CC1`, 6.66%; for `CCCN1CC[C@@H]2c3cc(O)ccc3CC[C@@H]21`, 0.453%.
Same read-out and setting: to `CCCN1CCc2cc(O)cc3c2[C@H]1Cc1ccc(O)c(O)c1-3` belongs -2.35%.
Take `CN1CC[C@@]2(C)c3cc(O)ccc3N(C)C12` (some centres undefined): the Potency was 24.3 µM (active).
Turning to `CCn1cnc2c(Nc3cccc(Cl)c3)nc(N[C@@H]3CCCC[C@@H]3N)nc21`, the activity change, negative = inhibition was 4.82%.
On the same count and under the same terms, to `NC(=O)CI` belongs 0.112%.
For `CN(N=O)c1cc(O)ccc1O`, the Potency was 24.3 µM (active).
For the compound `CC(N)c1cccc(Cl)c1Cl` (centres undefined), the activity change, negative = inhibition is 5.58%.
Same read-out and setting: for `NCC(O)c1cc(O)c(O)cc1F` (centres undefined) the value was 4.77%.
Same read-out and setting: for `CCCN1CCC[C@@H](c2cccc(O)c2)C1` the value was 1.62%; for `c1ccc2cc(CC3=NCCN3)ccc2c1`, 3.5%; for `COc1ccc2[nH]c3c(c2c1)CCNC3`, 5.37%.
Consider `CN(N=O)c1ccc(O)c(O)c1`, for which the Potency is 27.3 µM (active).
In the case of `CN1CCc2cc(O)cc3c2[C@H]1Cc1ccc(O)c(O)c1-3`, the activity change, negative = inhibition was -1.59%.

The next experiment concerns the target Nicotinamide N-methyltransferase (Homo sapiens) (UniProt P40261). Described as above. The settings on record: MTase-Glo luminescence, SAH detection, recombinant enzyme; measured here: NNMT max response; stronger effect = lower value.
In the case of `C[C@]12Cc3cn4c(nc3C=C1CCC1C2CC[C@@]2(C)[C@H]1CC[C@@]2(O)C#N)nc1ccccc14` (some centres undefined), the activity was -35.3%.
With `CCCN1CCc2cccc3c2[C@H]1Cc1ccc(O)c(O)c1-3`, the activity was -3.62%.
Same read-out and setting: to `CC(C)(C)c1cc(C=C(C#N)C#N)cc(C(C)(C)C)c1O` belongs -20.4%.
Still for that read-out and setting: for `C[C@@H]1[C@@H]2Cc3ccc(O)cc3[C@@]1(C)CCN2CC1CC1` the value was -1.08%.
On the same count and under the same terms, to `CCCN1CC[C@@H]2c3cc(O)ccc3CC[C@@H]21` belongs -3.17%; to `CCCN1CCc2cc(O)cc3c2[C@H]1Cc1ccc(O)c(O)c1-3`, -21.6%.
As for `CN1CC[C@@]2(C)c3cc(O)ccc3N(C)C12` (some centres undefined), the activity is -23.6%.
On the same count and under the same terms, for `CCn1cnc2c(Nc3cccc(Cl)c3)nc(N[C@@H]3CCCC[C@@H]3N)nc21` the value was -17.5%; for `NC(=O)CI`, -21.3%; for `CN(N=O)c1cc(O)ccc1O`, -67.2%.
Same read-out and setting: for `CC(N)c1cccc(Cl)c1Cl` (centres undefined) the value was -1.94%.
Same read-out and setting: to `NCC(O)c1cc(O)c(O)cc1F` (centres undefined) belongs -1.34%.
In the case of `CCCN1CCC[C@@H](c2cccc(O)c2)C1`, the activity was 0.9%.
Same read-out and setting: to `c1ccc2cc(CC3=NCCN3)ccc2c1` belongs 0.294%; to `COc1ccc2[nH]c3c(c2c1)CCNC3`, -13.7%; to `CN(N=O)c1ccc(O)c(O)c1`, -14.9%.
Same read-out and setting: for `CN1CCc2cc(O)cc3c2[C@H]1Cc1ccc(O)c(O)c1-3` the value was -4.5%.

A further experiment deals with Phenylethanolamine N-methyltransferase (Homo sapiens) (UniProt P11086). The description is as above. The settings on record: MTase-Glo luminescence, SAH detection, recombinant enzyme; measured here: PNMT max response; stronger effect = lower value.
Chain of Phenylethanolamine N-methyltransferase (Homo sapiens) (P11086 whole entry, looked up): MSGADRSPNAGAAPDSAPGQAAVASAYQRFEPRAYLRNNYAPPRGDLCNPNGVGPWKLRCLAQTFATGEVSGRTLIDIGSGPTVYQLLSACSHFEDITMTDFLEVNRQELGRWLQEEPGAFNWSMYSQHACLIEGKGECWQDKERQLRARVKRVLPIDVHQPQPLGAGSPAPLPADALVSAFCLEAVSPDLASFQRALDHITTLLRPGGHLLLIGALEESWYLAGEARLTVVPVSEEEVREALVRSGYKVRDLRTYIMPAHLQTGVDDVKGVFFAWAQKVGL
Regarding `C[C@]12Cc3cn4c(nc3C=C1CCC1C2CC[C@@]2(C)[C@H]1CC[C@@]2(O)C#N)nc1ccccc14` (some centres undefined), the activity was -11.6%.
Still for that read-out and setting: to `CCCN1CCc2cccc3c2[C@H]1Cc1ccc(O)c(O)c1-3` belongs 6.46%; to `CC(C)(C)c1cc(C=C(C#N)C#N)cc(C(C)(C)C)c1O`, -25.9%.
Regarding `C[C@@H]1[C@@H]2Cc3ccc(O)cc3[C@@]1(C)CCN2CC1CC1`, the activity was found to be 4.55%.
The same measure, in the same setting: to `CCCN1CC[C@@H]2c3cc(O)ccc3CC[C@@H]21` belongs -0.789%.
For the compound `CCCN1CCc2cc(O)cc3c2[C@H]1Cc1ccc(O)c(O)c1-3`, the activity turned out to be 0.0057%.
With `CN1CC[C@@]2(C)c3cc(O)ccc3N(C)C12` (some centres undefined), the activity is -16.3%.
As to `CCn1cnc2c(Nc3cccc(Cl)c3)nc(N[C@@H]3CCCC[C@@H]3N)nc21`, the activity was 1.09%.
On to `NC(=O)CI`, for which the activity was -8.06%.
On the same count and under the same terms, for `CN(N=O)c1cc(O)ccc1O` the value was -42.7%.
Still for that read-out and setting: for `CC(N)c1cccc(Cl)c1Cl` (centres undefined) the value was -98.4%; for `NCC(O)c1cc(O)c(O)cc1F` (centres undefined), 31.6%.
The same measure, in the same setting: to `CCCN1CCC[C@@H](c2cccc(O)c2)C1` belongs 6.74%; to `c1ccc2cc(CC3=NCCN3)ccc2c1`, 4.14%; to `COc1ccc2[nH]c3c(c2c1)CCNC3`, -2.07%.
In the case of `CN(N=O)c1ccc(O)c(O)c1`, the activity is -27.8%.
Same read-out and setting: for `CN1CCc2cc(O)cc3c2[C@H]1Cc1ccc(O)c(O)c1-3` the value was -1.47%.
